Results reported in PubChem BioAssay AID1159580 (chemical genetic matrix, 2015).
Values joined by “and” are separate entries in the source; they are usually repeats but may differ in a detail not shown here. Equal values may be shown once. About 2,000 (36%) of roughly 5,500 compounds were called active. Inconclusive results (about 18%) are left out. No stated cut-off is given here; in the data, active means normalized growth mostly below about 0.91 (no sharp cut-off); inconclusive means no clear call, values can overlap the other calls; inactive means mostly above about 0.92. The list shows a part of the results.

Assay: chemical genetic growth profiling, strain panel (AID 1159580);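 further: tested at 20 µM; growth read once vehicle control cultures reached saturation at 30 °C; 1 = growth at the plate median or of vehicle wells; lower values mean less growth of the strain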
Conditions: S. cerevisiae deletion strains, growth OD

Measured: normalized growth

COc1ccc(C2CC(=O)c3ccc(OC)cc3O2)cc1 (centres undefined)
active: locus YBR009C, strain hhf1, active compounds read low 0.854 | locus YBR021W, strain FUR4, active compounds read low 0.805 | locus YDL074C, strain BRE1, active compounds read low 0.689 | locus YDL192W, strain arf1, active compounds read low 0.891 | locus YDR162C, strain NBP2, active compounds read low 0.74 | locus YDR195W, strain ref2 1.19 [resistant] | locus YDR318W, strain mcm21, active compounds read low 0.906 | locus YDR392W, strain spt3, active compounds read low 0.538 | locus YDR502C, strain sam2, active compounds read low 0.882 | locus YEL061C, strain CIN8, active compounds read low 0.905 | locus YER155C, strain BEM2 (second series), active compounds read low 0.683 | locus YER167W, strain BCK2, active compounds read low 0.89 | locus YGL086W, strain mad1, active compounds read low 0.898 | locus YGL240W, strain doc1, active compounds read low 0.786 | locus YGL248W, strain PDE1, active compounds read low 0.843 | locus YGL253W, strain hxk2, active compounds read low 0.891 | locus YGR135W, strain pre9, active compounds read low 0.857 | locus YGR229C, strain SMI1, active compounds read low 0.504 | locus YGR252W, strain gcn5, active compounds read low 0.628 | locus YHR030C, strain SLT2, active compounds read low 0.744 and 0.843 | locus YHR129C, strain ARP1, active compounds read low 0.882 | locus YHR142W, strain chs7, active compounds read low 0.842 | locus YIL066C, strain RNR3, active compounds read low 0.793 | locus YIR030C, strain dcg1, active compounds read low 0.92 | locus YJL095W, strain BCK1, active compounds read low 0.523 and 0.838 | locus YJL164C, strain tpk1, active compounds read low 0.898 | locus YJL166W, strain qcr8, active compounds read low 0.859 | locus YJR066W, strain TOR1, active compounds read low 0.805 | locus YKL009W, strain mrt4, active compounds read low 0.862
inactive: locus YAL021C, strain ccr4, active compounds read low 0.953 | locus YAL026C, strain drs2, active compounds read low 0.939 | locus YAL030W, strain snc1, active compounds read low 0.954 | locus YBL061C, strain skt5, active compounds read low 0.948 | locus YBR023C, strain chs3, active compounds read low 0.915 | locus YBR171W, strain sec66, active compounds read low 0.936 | locus YBR229C, strain ROT2, active compounds read low 0.963 | locus YBR231C, strain swc5, active compounds read low 0.921 | locus YBR279W, strain paf1, active compounds read low 0.95 | locus YCL011C, strain gbp2, active compounds read low 0.928 | locus YCL016C, strain dcc1, active compounds read low 0.939 | locus YCL029C, strain bik1, active compounds read low 0.923 | locus YCL061C, strain MRC1, active compounds read low 0.932 | locus YCL069W, strain vba3, active compounds read low 0.961 | locus YCR088W, strain abp1, active compounds read low 0.957 | locus YDL005C, strain med2, active compounds read low 0.96 | locus YDL035C, strain GPR1, active compounds read low 0.872 | locus YDL040C, strain nat1, active compounds read low 0.956 | locus YDL101C, strain DUN1, active compounds read low 0.9 | locus YDL185W, strain tfp1, active compounds read low 0.938 | locus YDR001C, strain nth1, active compounds read low 0.951 | locus YDR069C, strain doa4, active compounds read low 0.953 | locus YDR101C, strain arx1, active compounds read low 0.93 | locus YDR137W, strain rgp1, active compounds read low 0.966 | locus YDR159W, strain sac3, active compounds read low 0.929 | locus YDR297W, strain sur2, active compounds read low 0.948 | locus YDR334W, strain swr1, active compounds read low 0.961 | locus YDR335W, strain msn5, active compounds read low 0.953 | locus YDR388W, active compounds read low 0.955 | locus YEL003W, strain gim4, active compounds read low 0.94 | locus YEL037C, strain rad23, active compounds read low 0.962 | locus YEL061C, strain CIN8 (second series), active compounds read low 0.967 | locus YER015W, strain faa2, active compounds read low 0.96 | locus YER016W, strain bim1, active compounds read low 0.963 | locus YER110C, active compounds read low 0.937 | locus YER111C, strain swi4, active compounds read low 0.959 | locus YER155C, strain BEM2, active compounds read low 0.979 | locus YFR010W, strain ubp6, active compounds read low 0.954 | locus YGL078C, strain dbp3, active compounds read low 0.958 | locus YGL167C, strain pmr1, active compounds read low 0.938 | locus YGL173C, strain kem1, active compounds read low 0.931 | locus YGL227W, strain vid30, active compounds read low 0.959 | locus YHR013C, strain ard1, active compounds read low 0.866 | locus YHR027C, strain rpn1, active compounds read low 0.965 | locus YHR079C, strain IRE1 (second series), active compounds read low 0.97 | locus YHR079C, strain IRE1, active compounds read low 0.878 | locus YHR094C, strain hxt1, active compounds read low 0.956 | locus YHR200W, strain rpn10, active compounds read low 0.929 | locus YIL073C, strain SPO22, active compounds read low 0.772 | locus YIL125W, strain kgd1, active compounds read low 0.94 | locus YJL092W, strain hpr5, active compounds read low 0.957 | locus YJL095W, strain BCK1 (second series), active compounds read low 0.927 | locus YJL115W, strain asf1, active compounds read low 0.954 | locus YJL129C, strain trk1, active compounds read low 0.992 | locus YJL134W, strain LCB3, active compounds read low 0.975 | locus YJL154C, strain vps35, active compounds read low 0.977 | locus YJL168C, strain set2, active compounds read low 0.95 | locus YJL187C, strain SWE1 (second series), active compounds read low 0.868 | locus YJL187C, strain SWE1, active compounds read low 0.948 | locus YJR043C, strain POL32, active compounds read low 0.861
